# Measured values published in PubChem BioAssay (NCATS).
# Where “and” joins values, the source holds several entries; their conditions need not be identical. Equal entries are not always repeated. Inconclusive results are not listed. Where a call stands in place of a potency, no number is given. Calls of active or inactive are those of the source. Unless noted, the call rests on the fitted dose curve; in most records, active means well fitted curve in the direction sought with a large enough effect; inconclusive means small, poorly fitted or top-dose-only effect, or another doubt; inactive means no such curve, though single readings can be large; an effect the other way counts as inactive or inconclusive.
# Assays:
# [1] = Cell Viability - NIH 3T3 (AID 541); details: NIH 3T3 cell viability, qHTS; activity change, negative = cytotoxicity: at 92.2 µM (top of the series); further: nearly all actives have a fitted effect of over 25% in size; further: potency means the concentration at half of the fitted maximal effect
# Outline: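 Mouse NIH 3T3 fibroblasts, 1000 cells/well, rested 5 hr at 37 °C, then exposed to compound for 40 hr at 37 °C in complete medium. Viability read as intracellular ATP by CellTiter-Glo luminescence; AC50 from Hill-equation fits of concentration-response data.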
# [2] = Cell Viability - SH-SY5Y (AID 544); details: SH-SY5Y neuroblastoma cell viability; viability change, negative = cytotoxic: at 92.2 µM (top of the series); further: nearly all actives have a fitted effect of over 55% in size; further: potency means the concentration at half of the fitted maximal effect
# Outline: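 SH-SY5Y human neuroblastoma cells (1500/well) incubated 5 h, then compound-treated 40 h at 37 °C in complete medium. Viability read as intracellular ATP by CellTiter-Glo luminescence after 20 min; AC50 from Hill-equation fits of qHTS concentration-response.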
# [3] = Cell Viability - LYMP2-001 (AID 921); further: nearly all actives have a fitted effect of over 70% in size
# Outline: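 qHTS, 1536-well; lymphoblastoid cells, 24 hr compound, 37 C; ATP by CellTiter-Glo, 30 min RT; luminescence; Hill-fit AC50.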
# [4] = Cell Viability - LYMP1-003 - Assay at 40 hr (AID 964); further: nearly all actives have a fitted effect of over 60% in size
# Outline: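 LYMP1-003 human lymphoblastoid cells, 2500/well, preincubated 5 h at 37 C, then treated with compound for 40 h at 37 C. Intracellular ATP read by CellTiter-Glo luminescence after 30 min at room temperature; AC50 from Hill-equation fits.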
# [5] = Cell Viability - LYMP2-015 (AID 971); further: nearly all actives have a fitted effect of over 55% in size
# Outline: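 LYMP2-015 human lymphoblastoid cells (2500/well) in complete medium, compound-treated 24 h at 37 C; viability read as cellular ATP by CellTiter-Glo luminescence after 30 min at room temperature. AC50 from Hill-equation fits of qHTS concentration-response data.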
# [6] = Cell Viability - LYMP2-017 (AID 972); further: nearly all actives have a fitted effect of over 55% in size
# Outline: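 LYMP2-017 human lymphoblastoid cells (2500/well) settled 5 hr at 37 C, then exposed to compound 24 hr at 37 C in complete medium. Viability taken as intracellular ATP by CellTiter-Glo luminescence after 30 min at RT; AC50 from Hill fits.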
# [7] = Cell Viability - LYMP2-025 (AID 976)
# Outline: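 Human lymphoblastoid LYMP2-025 cells, 2500/well, exposed 24 h at 37 C in complete medium in 1536-well qHTS. Viability as cellular ATP by CellTiter-Glo luminescence; AC50 from Hill fits of concentration-response data.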
# [8] = Cell Viability - LYMP2-006 (AID 978); further: nearly all actives have a fitted effect of over 60% in size
# Outline: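 Concentration-dependent loss of intracellular ATP in a human lymphoblastoid line after 24 hr treatment at 37 C was measured by CellTiter-Glo luminescence, with AC50 values obtained from standard Hill-equation modelling.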
# [9] = Cell Viability - LYMP2-010 (AID 981); further: nearly all actives have a fitted effect of over 55% in size
# Outline: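 Human lymphoblastoid LYMP2-010 cells (2500/well) treated 24 h at 37 C in complete medium; viability read as intracellular ATP by CellTiter-Glo luminescence. AC50 from Hill fits of concentration-response data; tetraoctylammonium bromide positive control.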
# [10] = Cell Viability - LYMP2-012 (AID 982)
# [11] = Cell Viability - LYMP2-014 (AID 983); further: nearly all actives have a fitted effect of over 50% in size
# Outline: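 LYMP2-014 human lymphoblastoid cells, 2500/well, treated 24 h at 37 C in complete medium; viability by CellTiter-Glo ATP luminescence after 30 min at room temperature. AC50 from Hill fits of qHTS concentration-response; tetraoctylammonium bromide positive control.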
# [12] = Cell Viability - LYMP2-022 (AID 987); further: nearly all actives have a fitted effect of over 55% in size
# Outline: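 LYMP2-022 lymphoblastoid cells (2500/well, complete medium) were treated with compounds for 24 hours at 37 C; intracellular ATP was then read by CellTiter-Glo luminescence after 30 min at room temperature. AC50 values were derived from Hill-equation fits.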
# [13] = qHTS assay for small molecule agonists of retinoid X receptor alpha signaling (AID 588544; calls by dose curve); details: HEK293T RXRa-UAS-bla, beta-lactamase reporter, 18 h; 530 nm emission
# [14] = biological target: Retinoic acid receptor RXR-alpha (Homo sapiens) (UniProt P19793); experiment: as above
# [15] = biological target: Thyroid hormone receptor beta (Homo sapiens) (UniProt P10828); experiment: qHTS assay for small molecule agonists of thyroid hormone receptor beta signaling (AID 588545; calls by dose curve)
# Outline: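 Agonist activity was read as beta-lactamase CCF4 fluorescence (405 ex, 460/530 em), scaled between DMSO (0%) and 10 nM T3 (100%), then Hill-fitted for EC50 and efficacy. HEK 293 TR-UAS-bla cells in 2% charcoal/dextran FBS medium were exposed 18 h at 37 C.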
# [16] = qHTS assay for small molecule antagonists of retinoid X receptor alpha signaling (AID 588546; active means well fitted inhibition curve with a large enough effect in the signal ratio, with a control signal flat, not every such curve was filed as active; the % refers to the signal ratio;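 further: cells stimulated with 9-cis-retinoic acid as agonist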); details: HEK293T RXRa-UAS-bla, beta-lactamase ratio, antagonist mode; measured here: W530 green channel, cytotoxicity proxy
# Outline: (§1)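 Beta-lactamase reporter inhibition, read as CCF4 fluorescence ratio (ex 405, em 460/530 nm) after 2 h at RT. HEK293T UAS-bla cells, 2500/well, were stimulated with 9-cis-RA at 500 or 100 nM final alongside test compound for 18 h at 37 C.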
# [17] = biological target: Retinoic acid receptor RXR-alpha (Homo sapiens) (UniProt P19793); experiment: as above; details: HEK293T RXRa-UAS-bla, beta-lactamase ratio, antagonist mode
# Outline: as §1
# [18] = biological target: Thyroid hormone receptor beta (Homo sapiens) (UniProt P10828); experiment: qHTS assay for small molecule antagonists of thyroid hormone receptor beta signaling (AID 588547; active means well fitted inhibition curve with a large enough effect in the signal ratio, with a control signal flat, not every such curve was filed as active; the % refers to the signal ratio;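 further: cells stimulated with 0.4 nM T3 agonist during compound exposure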); details: TR-UAS-bla HEK293, beta-lactamase ratio, antagonist mode, 18 h
# Outline: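 Inhibition of T3-driven (0.4nM final) beta-lactamase reporter activity was measured over 0.59 nM to 92 uM compound after 18 h at 37 C. The cells were GripTite HEK293 TR-UAS-bla in charcoal/dextran-stripped serum, with CCF4 ratio read-out and IC50 from Hill fits.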
# [19] = biological target: Voltage-gated inwardly rectifying potassium channel KCNH2 (Homo sapiens) (UniProt Q12809); experiment: qHTS Assay for Small Molecule Inhibitors of the Human hERG Channel Activity (AID 588834);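 further: lower thallium flux fluorescence means stronger hERG block; nearly all actives have a fitted effect of over 50% in size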; further: potency means the concentration at half of the fitted maximal effect
# Outline: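 Measured: FluxOR fluorescence after thallium stimulation in U2OS cells transduced with hERG by baculovirus. Compounds pre-incubated around 10 min; medium Opti-MEM with 2% FCS. AC50 from Hill equation.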
# [20] = Cell Viability - LYMP2-004 (AID 966); further: nearly all actives have a fitted effect of over 65% in size
# Outline: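 Lymphoblastoid LYMP2-004 cells, 2500 per well, were preincubated for 5 hr and then treated with compound for 24 h at 37 C in complete medium. Viability was read as cellular ATP by CellTiter-Glo luminescence, and AC50 values were taken from Hill fits to concentration-response data.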
# Chain of Retinoic acid receptor RXR-alpha (Homo sapiens) (P19793 whole entry, looked up): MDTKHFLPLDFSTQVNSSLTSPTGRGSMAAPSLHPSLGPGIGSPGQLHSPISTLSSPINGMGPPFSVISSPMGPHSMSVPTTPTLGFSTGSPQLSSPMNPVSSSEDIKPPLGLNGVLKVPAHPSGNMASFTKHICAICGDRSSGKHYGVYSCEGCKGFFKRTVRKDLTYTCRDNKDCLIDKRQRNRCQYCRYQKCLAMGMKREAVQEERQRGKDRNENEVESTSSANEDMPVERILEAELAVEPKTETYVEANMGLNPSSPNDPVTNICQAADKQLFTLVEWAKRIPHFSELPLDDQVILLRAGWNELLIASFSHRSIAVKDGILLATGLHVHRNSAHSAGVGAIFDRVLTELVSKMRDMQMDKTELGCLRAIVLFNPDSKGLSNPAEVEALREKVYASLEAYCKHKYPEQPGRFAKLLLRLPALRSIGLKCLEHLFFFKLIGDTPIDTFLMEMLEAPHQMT
# Chain of Thyroid hormone receptor beta (Homo sapiens) (P10828 whole entry, looked up): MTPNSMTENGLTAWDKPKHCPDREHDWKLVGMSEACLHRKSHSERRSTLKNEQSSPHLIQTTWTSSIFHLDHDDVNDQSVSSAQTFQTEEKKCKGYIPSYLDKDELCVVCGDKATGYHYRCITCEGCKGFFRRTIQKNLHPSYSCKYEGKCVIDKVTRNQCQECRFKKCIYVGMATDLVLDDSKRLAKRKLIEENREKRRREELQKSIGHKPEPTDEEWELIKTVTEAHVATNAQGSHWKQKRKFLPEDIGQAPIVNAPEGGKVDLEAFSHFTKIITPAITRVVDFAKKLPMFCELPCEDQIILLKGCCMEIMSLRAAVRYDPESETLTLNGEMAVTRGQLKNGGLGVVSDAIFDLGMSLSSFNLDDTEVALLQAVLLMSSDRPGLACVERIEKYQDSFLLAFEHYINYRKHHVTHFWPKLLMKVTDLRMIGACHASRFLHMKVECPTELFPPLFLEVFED
# Chain of Voltage-gated inwardly rectifying potassium channel KCNH2 (Homo sapiens) (Q12809 whole entry, looked up): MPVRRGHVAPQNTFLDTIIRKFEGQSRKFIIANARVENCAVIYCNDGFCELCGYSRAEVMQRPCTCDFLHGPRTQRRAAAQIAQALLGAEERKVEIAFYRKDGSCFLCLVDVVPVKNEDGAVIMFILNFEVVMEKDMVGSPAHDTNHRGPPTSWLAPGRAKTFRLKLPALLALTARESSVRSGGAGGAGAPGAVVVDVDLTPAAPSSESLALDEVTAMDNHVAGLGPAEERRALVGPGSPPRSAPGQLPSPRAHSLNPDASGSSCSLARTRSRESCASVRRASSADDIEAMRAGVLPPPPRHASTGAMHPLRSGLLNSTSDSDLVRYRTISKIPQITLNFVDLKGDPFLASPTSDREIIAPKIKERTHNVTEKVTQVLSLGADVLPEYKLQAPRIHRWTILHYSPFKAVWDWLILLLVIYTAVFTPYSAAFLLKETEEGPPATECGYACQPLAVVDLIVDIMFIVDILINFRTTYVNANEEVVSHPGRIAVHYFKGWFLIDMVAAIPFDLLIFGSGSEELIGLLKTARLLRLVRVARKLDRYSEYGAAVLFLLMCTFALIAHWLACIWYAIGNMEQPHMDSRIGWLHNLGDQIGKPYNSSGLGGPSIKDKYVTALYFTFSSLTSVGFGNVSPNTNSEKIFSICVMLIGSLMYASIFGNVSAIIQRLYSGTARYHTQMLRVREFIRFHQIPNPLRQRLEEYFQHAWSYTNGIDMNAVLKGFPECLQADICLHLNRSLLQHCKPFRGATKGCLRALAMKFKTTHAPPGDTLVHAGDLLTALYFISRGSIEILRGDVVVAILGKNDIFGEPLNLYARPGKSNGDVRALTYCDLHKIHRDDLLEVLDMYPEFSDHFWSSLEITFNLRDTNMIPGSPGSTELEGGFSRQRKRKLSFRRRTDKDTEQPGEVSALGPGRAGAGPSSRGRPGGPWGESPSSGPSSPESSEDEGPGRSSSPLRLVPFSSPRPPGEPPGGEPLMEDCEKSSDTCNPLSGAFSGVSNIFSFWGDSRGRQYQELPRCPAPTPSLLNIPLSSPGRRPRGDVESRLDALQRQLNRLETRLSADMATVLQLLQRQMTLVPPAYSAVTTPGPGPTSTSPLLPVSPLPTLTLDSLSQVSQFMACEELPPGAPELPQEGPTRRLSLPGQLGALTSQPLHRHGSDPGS
Structure (SMILES),Potency [1],Potency [2],Potency [3],Potency [4],Potency [5],Potency [6],Potency [7],Potency [8],Potency [9],Potency [10],Potency [11],Potency [12],max response [13],outcome [14],Potency [15],max response [16],max response [17],activity change % (negative = inhibition) [18],Potency [19],Potency [20]
[N-]=[N+]=[N-],inactive,inactive,inactive,inactive,inactive,inactive,inactive,inactive,inactive,inactive,inactive,inactive,-2.08%,inactive,inactive,-3.73%,13.8% (inactive),7.76% (inactive),inactive,–
COC(=O)c1ccccc1N,–,inactive,inactive,inactive,–,inactive,inactive,inactive,inactive,inactive,inactive,inactive,-15.1%,inactive,inactive,0.965%,17.4% (inactive),-1.98% (inactive),inactive,inactive
O=[N+]([O-])c1cccc(O)c1,inactive,inactive,inactive,inactive,inactive,inactive,inactive,inactive,inactive,inactive,inactive,inactive,0.893%,inactive,inactive,-2.66%,-5.97% (inactive),6.02% (inactive),inactive,inactive
CC(=O)[O-].CC(=O)[O-].CC(=O)[O-].[Cr+3],inactive,inactive,inactive,inactive,inactive,inactive,inactive,inactive,inactive,inactive,inactive,inactive,-6.52%,inactive,inactive,-2.43%,18.8% (inactive),2.34% (inactive),inactive,inactive
CCCN(CCC)c1c([N+](=O)[O-])cc(C(F)(F)F)cc1[N+](=O)[O-],inactive,inactive,inactive,inactive,inactive,inactive,inactive,inactive,inactive,inactive,inactive,inactive,-17.3% and 1.94%,inactive,inactive,-6.59% and -3.08%,0.285% (inactive) and -10.3% (inactive),9.18% (inactive) and -4.26% (inactive),–,inactive
NC1CCC(CC2CCC(N)CC2)CC1 (stereo not given),–,inactive,–,inactive,inactive,inactive,inactive,inactive,inactive,inactive,inactive,inactive,8.4%,inactive,inactive,2.2% and -10.5%,-0.208% (inactive) and 1.62% (inactive),7.19% (inactive),inactive,inactive
CNC(=O)O/N=C/C(C)(C)S(C)=O (stereo not given),–,–,inactive,inactive,inactive,inactive,inactive,inactive,inactive,inactive,inactive,inactive,-20.3% and 7.58%,inactive,–,-10.1% and 0.325%,12.4% (inactive) and -11.4% (inactive),6.05% (inactive) and 1.68% (inactive),inactive,inactive
CC(C)(C)C(O)(CCc1ccc(Cl)cc1)Cn1cncn1 (stereo not given),inactive,inactive,inactive,inactive,inactive,inactive,inactive,inactive,inactive,inactive,inactive,inactive,-9.24% and 6.75%,inactive,inactive,3% and 12.6%,-23.2% (inactive) and -32.6% (inactive),-8.05% (inactive) and 4.64% (inactive),20 µM (active),inactive
Cc1coc2c1CCC(C)C2 (stereo not given),inactive,inactive,inactive,inactive,inactive,inactive,inactive,inactive,inactive,inactive,inactive,inactive,-8.64%,inactive,inactive,-8.18%,-0.116% (inactive),22.1% (inactive),inactive,inactive
C=C(C)CCl,–,inactive,inactive,inactive,inactive,inactive,inactive,inactive,inactive,inactive,inactive,inactive,-6%,inactive,inactive,-2.4%,1.96% (inactive),-0.864% (inactive),inactive,inactive
ClP(Cl)(Cl)(Cl)Cl,inactive,–,inactive,inactive,inactive,inactive,inactive,inactive,–,inactive,inactive,inactive,5.7%,inactive,inactive,4.58%,-15.7% (inactive),-5.32% (inactive),inactive,inactive
C=CC(=O)OCC(CC)CCCC (stereo not given),inactive,inactive,inactive,inactive,–,inactive,inactive,inactive,inactive,inactive,inactive,inactive,-3.1% and -13.3%,inactive,inactive,-0.0756% and 2.94%,4.48% (inactive) and -16.9% (inactive),-10.5% (inactive) and 4.22% (inactive),inactive,inactive
CCCBr,inactive,inactive,inactive,inactive,inactive,inactive,inactive,inactive,inactive,inactive,inactive,inactive,-13.5%,inactive,inactive,-1.75%,1.56% (inactive),3.13% (inactive),inactive,inactive
CCCCNC(=O)n1c(NC(=O)OC)nc2ccccc21,5.01 µM (active),6.31 µM (active),inactive,–,inactive,inactive,inactive,inactive,inactive,inactive,inactive,–,14.8%,inactive,inactive,3.99%,-15.6% (inactive),-13.8% (inactive) and -24% (inactive),inactive,inactive
